ATXN viability: cell viability loss in ATXN counter-screen; S2 cells (HEK-293 line with an ATXN2-luciferase reporter) viability, CellTiter-Fluor protease fluorescence, 24 h; Potency, µM (highest dose often 56.7 µM), usual class: cytotoxic; 400,000 tested, 0.49% active; AID 651635; further: potency means the concentration at half of the fitted maximal effect; nearly all actives have a fitted effect of over 40% in size
TGFb inhibitor: blocks TGF-b signaling | HepG2 CAGA-GFP TGF-b/SMAD3 reporter, GFP fluorescence, 18 h; TGF-beta stimulated, 500 pg/mL final | Potency, µM (titrated, usually from 46.1 µM), inactives show at the top dose activity, negative = inhibition, actives largely listed as inhibitors | 410,000 tested, 1.2% active | AID 588855; further: potency means the concentration at half of the fitted maximal effect; on the % scale 0 is the no-effect control and ±100 the full control effect; nearly all actives have a fitted effect of over 65% in size
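GFP signal (ex488/em500-530) from TGF-beta-stimulated HEPG2 CAGA-GFP cells, 500 pg/mL final, 18 h at 37 degrees C in DMEM plus 1% FBS, normalized to unstimulated and DMSO-stimulated controls.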
ATXN2 expr inh: inhibitors of ATXN2 expression. 360,000 tested, 0.72% active. HEK-293 ATXN2-luciferase reporter, luminescence, 24 h. Potency, µM (titrated, usually from 57 µM), for inactives: top-dose activity change, negative = inhibition, usual class: inhibitors; further: potency means the concentration at half of the fitted maximal effect; on the % scale 0 is the no-effect control and ±100 the full control effect; nearly all actives have a fitted effect of over 55% in size
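qHTS (up to 57 uM final) was run with 24 h compound exposure of reporter cells at 37 °C. Each well was multiplexed: SteadyGlo luminescence measured ATXN2-luciferase expression after a fluorogenic Gly-Phe-AFC viability readout (25 uM final).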
HepG2 tox-1: HepG2 cytotoxicity, counter-screen for TGF-b inhibitors; HepG2 CAGA-GFP viability, ATP luminescence, 18 h; 410,000 tested, 0.76% active; Potency, µM (doses to about 46.1 µM), for the others: at the top dose activity change, negative = cytotoxicity, actives largely listed as cytotoxic; AID 588856; further: potency means the concentration at half of the fitted maximal effect
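HepG2 CAGA-GFP cells (1000/well, DMEM with 1% FBS) received compound, then TGF-beta at 500 pg/mL final, and were incubated 18 hours at 37 degrees C. Viability was read by CellTiter-Glo luminescence. Media-only wells were set as complete cell-killing and DMSO as no toxicity.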
IL1B secr inh: blocks inflammasome-driven IL-1 beta release. activity change, % at 57.5 µM. THP-1 LPS/ATP IL-1B secretion, AlphaLISA, 16 h; active compounds read low. AID 743279. 360,000 tested, 4.7% active; in the data active means activity change below about -50%; inconclusive means mostly about -30% to -49%; further: on the % scale 0 is the no-effect control and ±100 the full control effect
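Secreted IL-1B measured by AlphaLISA bead assay after 16 h compound exposure of THP-1 cells; compounds (final up to 57.5 uM) added 1 h before LPS (250 ng/mL) and ATP (1.25 mM) stimulation; lower signal means less secretion.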
TGFb CAGA inh: TGF-b pathway inhibition, cherry-pick retest. Potency, µM (highest dose often 46.1 µM), without a hit: top-dose activity, negative = inhibition, most hits filed as inhibitors. HepG2 CAGA-GFP TGF-b reporter, GFP fluorescence, 18 h; cells stimulated with TGF-beta, 500 pg/mL. 1,600 tested, 63% active. AID 720534. shares compounds with TGFb inhibitor; further: potency means the concentration at half of the fitted maximal effect; on the % scale 0 is the no-effect control and ±100 the full control effect; nearly all actives have a fitted effect of over 65% in size
HepG2 tox-2: HepG2 cytotoxicity, TGF-b inhibitor counterscreen; shares compounds with TGFb inhibitor; HepG2 CAGA-GFP viability, ATP luminescence, 18 h; cells stimulated with TGF-beta, 500 pg/mL; Potency, µM (series often up to 46.1 µM), for the others: top-dose activity, negative = cytotoxicity, actives largely listed as inhibitors; 1,600 tested, 27% active; further: potency means the concentration at half of the fitted maximal effect; on the % scale 0 is the no-effect control and ±100 the full control effect; nearly all actives have a fitted effect of over 70% in size
TGFb CCL64 inh: TGF-b inhibition, CCL64 orthogonal assay. Potency, µM (top dose mostly 46.1 µM), without a hit: top-dose activity, negative = inhibition, actives largely listed as inhibitors. 1,600 tested, 41% active. CCL64 CAGA-GFP reporter, TGF-b stimulated, GFP fluorescence, 18 h. AID 720536. shares compounds with TGFb inhibitor; further: potency means the concentration at half of the fitted maximal effect; nearly all actives have a fitted effect of over 65% in size
COP TGFb inh: blocks TGF-b signaling in HepG2 COP reporter. shares compounds with TGFb inhibitor. HepG2 COP-GFP TGF-b reporter, GFP fluorescence, 18 h; cells stimulated by added recombinant TGF-beta. Potency, µM (highest dose often 46.1 µM), for inactives: at the top dose activity, negative = inhibition, usual class: inhibitors. 1,600 tested, 3% active. AID 720537; further: potency means the concentration at half of the fitted maximal effect; nearly all actives have a fitted effect of over 70% in size
SKNSH spheroid: kills SK-N-SH neuroblastoma spheroids in orthogonal 3D test; shares compounds with ATXN2 expr inh; SK-N-SH 3D spheroid viability, PI/Hoechst imaging, 72 h; Potency, µM (top dose mostly 30.7 µM), actives largely listed as inhibitors; 65 tested, 70% active
SJ-GBM2 3D tox: lowers viability of SJ-GBM2 3D spheroids; shares compounds with ATXN2 expr inh; SJ-GBM2 3D spheroid viability, PI/Hoechst imaging, 72 h; Potency, µM (series often up to 30.7 µM), most hits filed as inhibitors; 65 tested, 80% active; AID 1347136
Daoy 3D tox: reduced viability of Daoy 3D spheroids, orthogonal test; Daoy 3D spheroid viability, PI/Hoechst imaging, 72 h; 65 tested, 50% active; Potency, µM (doses to about 30.7 µM), hits mostly inhibitors; AID 1347137; shares compounds with ATXN2 expr inh
TC32 3D casp: caspase activation in TC32 3D spheroids, orthogonal test | shares compounds with ATXN2 expr inh | TC32 3D spheroids, caspase-3/7 fluorescence imaging, 24 h | Potency, µM (top dose mostly 30.7 µM), actives largely listed as inhibitors | 65 tested, 30% active | AID 1347138
TC32 3D tox: TC32 3D spheroid viability loss; shares compounds with ATXN2 expr inh; TC32 3D spheroid viability, PI/Hoechst imaging, 72 h; Potency, µM (highest dose often 30.7 µM), usual class: inhibitors; 65 tested, 60% active
MG63 spheroid: reduced viability of MG-63 (6-TG R) 3D spheroids, orthogonal test; shares compounds with ATXN2 expr inh; MG-63 (6-TG R) 3D spheroid viability, PI/Hoechst imaging, 72 h; Potency, µM (doses to about 30.7 µM), most hits filed as inhibitors; 65 tested, 50% active; AID 1347140
RD spheroid: RD 3D spheroid viability loss; shares compounds with ATXN2 expr inh; RD rhabdomyosarcoma 3D spheroid viability, PI/Hoechst imaging, 72 h; Potency, µM (series often up to 30.7 µM), hits mostly inhibitors; 65 tested, 50% active
* hit, by the source's call; i = inactive; ? = inconclusive; . = no result shown. Most compounds without a hit are left out; they make up all but 5.7% or so of the library. Unless noted, the call rests on the fitted dose curve; in most records, active means well fitted curve in the direction sought with a large enough effect; inconclusive means small, poorly fitted or top-dose-only effect, or another doubt; inactive means no such curve, though single readings can be large; an effect the other way counts as inactive or inconclusive.

SMILES | ATXN viability | TGFb inhibitor | ATXN2 expr inh | HepG2 tox-1 | IL1B secr inh | SKNSH spheroid | SJ-GBM2 3D tox | Daoy 3D tox | TC32 3D casp | TC32 3D tox | MG63 spheroid | RD spheroid | others
COc1ccc(N2C(=O)[C@@H]3C[C@H]2CN3Cc2cccn2-c2ccc(Cl)cn2)c(C)c1 | i | . | . | . | . | . | . | . | . | . | . | .
CN(C)S(=O)(=O)c1cccc(NC(=O)CC23CC4CC(CC(C4)C2)C3)c1 | i | 0.0% | -12.3% | -2.8% | 3.5 | . | . | . | . | . | . | .
COC1=C2C[C@@H](C)C[C@H](OC)[C@@H](O)[C@@H](C)C=C(C)[C@H](OC(N)=O)[C@@H](OC)C=CC=C(C)C(=O)NC(=CC1=O)C2=O | . | . | 0.769µM* | . | . | 1.62µM* | 1.62µM* | 6.44µM* | ? | 1.14µM* | i | 0.722µM*
CCCCc1nc2cc(C=CC(=O)NO)ccc2n1CCN(CC)CC | . | . | 113.4% | . | . | 0.511µM* | 0.909µM* | 1.62µM* | ? | 1.44µM* | 6.44µM* | 1.62µM*
COC(=O)Nc1nc2ccc(S(=O)c3ccccc3)cc2[nH]1 (centres undefined) | ? | . | -11.8% | . | . | ? | 0.574µM* | ? | ? | 0.644µM* | ? | ?
O=C(C[C@H]1C[C@H](C(=O)N2CCCCC2)[C@@]2(CCc3ccccc3)c3[nH]c4cc(-c5ccco5)ccc4c3CCN2C1=O)NCc1cccc(C(F)(F)F)c1 | i | -28.9% | 0.5% | -4.6% | -1.3 | . | . | . | . | . | . | .
CN(C)/N=N/c1nc[nH]c1C(N)=O | i | . | -27.0% | . | . | i | ? | i | i | i | i | i
CC(C)(O)Cn1c(NC(=O)c2ccc(-c3cn[nH]c3)s2)nc2cc(CN3CCOCC3)ccc21 | . | . | 6.11µM* | . | . | 0.228µM* | 0.228µM* | 0.644µM* | 1.28µM* | 1.02µM* | 1.44µM* | 0.323µM*
CN(C)CCN(C)C1CN(Cc2ccc(F)cc2)S(=O)(=O)C1 (centres undefined) | i | ? | 3.2% | 2.6% | 0.0 | . | . | . | . | . | . | . | TGFb CAGA inh=6.9%;HepG2 tox-2=-10.8%;TGFb CCL64 inh=-2.3%;COP TGFb inh=-4.1%
O=[N+]([O-])c1cccc(NC(=S)Nc2nc(-c3ccccc3Cl)cs2)c1 | ? | 3.55µM* | -36.2% | -28.1% | -59.0* | . | . | . | . | . | . | . | TGFb CAGA inh=3.66µM*;HepG2 tox-2=6.51µM*;TGFb CCL64 inh=6.51µM*;COP TGFb inh=46.9%
Cc1ccc(CN2CCc3nnc(C(NC(=O)c4ccoc4)C(C)C)n3CC2)cc1C (centres undefined) | i | . | . | . | . | . | . | . | . | . | . | .
COc1cc(=O)n2c(c1C(=O)NCc1ccco1)CCN(C(=O)c1ccc(C)c(C)c1)CC2 | i | . | . | . | . | . | . | . | . | . | . | .
C[C@@]12O[C@@H](C[C@]1(O)CO)n1c3ccccc3c3c4c(c5c6ccccc6n2c5c31)CNC4=O | . | . | 3.06µM* | . | . | 1.44µM* | 0.144µM* | 1.14µM* | 2.56µM* | 5.11µM* | 12.8µM* | 8.1µM*
O=C1C(=Cc2ccc(Cl)cc2)CCc2ccccc21 | i | -16.5% | 23.9% | -39.5% | -8.8 | . | . | . | . | . | . | .
COc1ccc(OCCNc2cc(N3CCCCC3)ccc2[N+](=O)[O-])cc1 | ? | 6.3% | -9.1% | -21.6% | ? | . | . | . | . | . | . | .
O=C(/C=C/c1ccccc1)Nc1cc(S(=O)(=O)N2CCOCC2)ccc1N1CCOCC1 | i | -3.2% | 8.7% | -0.9% | -7.5 | . | . | . | . | . | . | .
Nc1ccn([C@@H]2O[C@H](CO)[C@H](O)C2(F)F)c(=O)n1 | . | . | 0.217µM* | . | . | ? | 0.144µM* | ? | i | 0.323µM* | 0.574µM* | ?
Cc1c2oc3c(C)ccc(C(=O)N[C@@H]4C(=O)N[C@H](C(C)C)C(=O)N5CCC[C@H]5C(=O)N(C)CC(=O)N(C)[C@@H](C(C)C)C(=O)O[C@@H]4C)c3nc-2c(C(=O)N[C@@H]2C(=O)N[C@H](C(C)C)C(=O)N3CCC[C@H]3C(=O)N(C)CC(=O)N(C)[C@@H](C(C)C)C(=O)O[C@@H]2C)c(N)c1=O | ? | . | 1µM* | . | . | 0.0029µM* | 0.0181µM* | 0.0256µM* | ? | 0.0323µM* | 0.0288µM* | 0.0204µM*

Screening results (PubChem)
